Data reported in PubChem BioAssay AID1706 (The Scripps Research Institute Molecular Screening Center, 2009).
The campaign covered roughly 290,000 compounds. About 400 (0.14%) were called active. Rule as the data show it: active = inhibition above about 12%; inactive = the rest. What follows is part of a selection rich in actives, with near analogues and random picks from the rest.

The compounds below were run against Replicase polyprotein 1ab (Severe acute respiratory syndrome coronavirus) (UniProt P0C6X7) (assay: blockers of SARS 3CLpro peptide cleavage – biochemical, quenched FRET, primary screen (AID 1706)). Settings: recombinant SARS-CoV 3CLpro, at 6 µM, stronger effect = higher value.

Row | SMILES | inhibition
1 | Oc1ccc2ccc3cccc[n+]3c2c1 | 3.63% (inactive)
2 | O=C1C(=O)N(CC2COc3ccccc3O2)c2ccccc21 (stereo not drawn) | 23.4% (active)
3 | CCOC(=O)c1cc(C(=O)Nc2ccc(S(=O)(=O)Nc3ccc(OC)cc3)cc2)nn1C | -1.42% (inactive)
4 | COc1ccc(NC(=O)c2ccccc2[N+](=O)[O-])cc1OC | 3.06% (inactive)
5 | Cc1ccc(CS(=O)Cc2ccc(C(=O)N3CCOCC3)o2)cc1 (stereo not drawn) | -1.35% (inactive)
6 | O=C(NCc1ccc(F)cc1)C1CCN(C(=O)Nc2ccc(F)cc2)CC1 | 5.05% (inactive)
7 | CCSCc1nc(N)nc(NCCc2ccccc2)n1 | 1.32% (inactive)
8 | CCC(C)N1C(=S)SC(C)(C)C1N(O)C(=O)NC1CCCCC1 (stereo not drawn) | -0.75% (inactive)
9 | O=C(NCCCN1CCCCC1)C1CCCN(c2ncnc3c2nc2n3CCCCC2)C1 (stereo not drawn) | 1.81% (inactive)
10 | COc1ccccc1NC(=O)N1CCCC1C(=O)NCc1cccs1 (stereo not drawn) | -2.73% (inactive)
11 | O=C(O)c1ccc(NC(=O)c2cn(-c3ccccc3)nc2-c2ccc(Cl)cc2)cc1 | 12.7% (active)
12 | Cc1ccc(CNC(=O)CCNC(=O)Cn2ccc3ccccc3c2=O)cc1 | 3.36% (inactive)
13 | COc1cc(CCC(=O)N2CCN(c3ccccc3Cl)CC2)cc(OC)c1OC | -0.35% (inactive)
14 | Cc1cc(C)cc(C(=O)NCCN2CCOCC2)c1 | -2.25% (inactive)
15 | CC(C)CCN1CCN(Cc2cn[nH]c2C2CCCCC2)CC1CCO (stereo not drawn) | 1.66% (inactive)
16 | Cc1ccccc1-c1nc(CS(=O)(=O)CC(=O)NC(C)c2ccccc2)c(C)o1 (stereo not drawn) | -0.9% (inactive)
17 | COc1ccc(S(=O)(=O)c2c[nH]c(=S)[nH]c2=O)cc1Cl | -1.78% (inactive)
18 | Cc1noc(NS(=O)(=O)c2ccc(NC(=O)c3oc4ccc(F)cc4c3C)cc2)c1C | 9.19% (inactive)
19 | CN(C)Cc1c(C(=O)N/N=C/c2ccccc2OCc2ccc(F)cc2)nnn1-c1nonc1N | 0.8% (inactive)
20 | Cc1ccc(-c2nn(-c3ccccc3)cc2C(=O)Nc2cccc(S(=O)(=O)N3CCOCC3)c2)cc1 | 1.75% (inactive)
21 | CS(=O)(=O)N(Cc1ccccc1Cl)c1ccc(C(=O)NCc2cccnc2)cc1 | 1.33% (inactive)
22 | CN(CC(=O)N1CCN(c2ccccc2)CC1)S(=O)(=O)c1cccs1 | 2.74% (inactive)
23 | CN(CC(=O)Nc1cccc(F)c1)CC(=O)Nc1cccc([N+](=O)[O-])c1 | 0.23% (inactive)
24 | O=C(NC(Cc1ccccc1)C(=O)O)/C(=C\c1ccccc1)NC(=O)c1ccco1 (stereo not drawn) | 1.59% (inactive)
25 | O=C(Nc1cccc(NC(=O)c2ccccc2[N+](=O)[O-])c1)c1ccccc1Cl | 0.79% (inactive)
26 | COc1cccc(NC(=O)CN2CCN(CC(=O)Nc3ccccc3Cl)CC2)c1 | -3.69% (inactive)
27 | O=C(COc1ccc(S(=O)(=O)Nc2cccc(C(F)(F)F)c2)cc1)N1CCOCC1 | -1.24% (inactive)

Row | SMILES | inhibition
28 | COC(=O)c1ccc2c(=O)n(CCN3CCOCC3)c(SCC(=O)Nc3cccc(OC)c3)nc2c1 | -4.67% (inactive)
29 | CCOC(=O)CN(Cc1ccc(OC)c(OC)c1)S(=O)(=O)c1ccc(OC)cc1 | 4.93% (inactive)
30 | Cc1ccnc(NS(=O)(=O)c2ccc(NC(=O)c3oc4ccccc4c3C)cc2)n1 | -4.86% (inactive)
31 | Cc1ccc(CS(=O)(=O)CCC(=O)NCc2ccc(F)cc2)cc1 | -1.28% (inactive)
32 | COc1cc(/C=C(\C#N)c2nc3ccccc3[nH]2)ccc1O | -3.33% (inactive)
33 | Cc1ccc(S(=O)(=O)N2CC(C)N(S(C)(=O)=O)C2)cc1 (stereo not drawn) | -3.38% (inactive)
34 | CCOc1ccc(OCCSc2nc3ccccc3n2CC(=O)O)cc1 | 1.7% (inactive)
35 | CCCCNC(=O)N(O)C1N(/N=C/c2ccc(N(C)C)cc2)C(=S)SC1(C)C (stereo not drawn) | 77.3% (active)
36 | O=C(Nc1ccc(S(=O)(=O)NCC2CCCO2)cc1)c1ccc(F)cc1 (stereo not drawn) | -0.56% (inactive)
37 | COc1ccc(CNC(=O)c2cc(=O)c3c(C)cc(C)cc3o2)cc1 | 6.16% (inactive)
38 | CC(C)NC(=O)COCc1cc(-c2ccc3c(c2)OCO3)on1 | 3.95% (inactive)
39 | CC(=O)Nc1ccc(S(=O)(=O)N(C)CC(=O)NCCC2=CCCCC2)cc1 | -0.77% (inactive)
40 | CN1C(CC(=O)Nc2ccc(Br)cc2)c2ccccc2CC1(C)C (stereo not drawn) | 0.03% (inactive)
41 | COc1ccc(/C=C(\C#N)c2c[nH]c3ccccc23)cc1 | 14.6% (active)
42 | COc1cccc(CC2(CO)CCCN(Cc3ccc(OC(F)F)cc3)C2)c1 (stereo not drawn) | -5.59% (inactive)
43 | COc1ccccc1/C=C/C(=O)NC(=S)N1CCOCC1 | 2.02% (inactive)
44 | COc1ccc(-c2nn(-c3ccccc3)cc2/C=C\C(=O)Nc2ccc(C(=O)O)cc2)cc1 | 7.15% (inactive)
45 | CN(C(=O)CCNC(=O)Cn1ccc2ccccc2c1=O)c1ccc(Br)cc1 | 1.62% (inactive)
46 | COc1ccc2[nH]cc(/C=C(/C#N)S(=O)(=O)c3ccccc3)c2c1 | 4.75% (inactive)
47 | COc1ccc(C(=O)NCCSc2ccccc2C)cc1 | 6.37% (inactive)
48 | O=C(NCCCn1ccnc1)c1cc2c(s1)CCCC2 | -1.18% (inactive)
49 | CC(C)(C)C1CCC(C(=O)NCC(c2cccs2)N2CCOCC2)CC1 (stereo not drawn) | 4.8% (inactive)
50 | CCC(=O)c1cn(CCOc2ccccc2OC)c2ccccc12 | 1.13% (inactive)
51 | COC(=O)C1=CN(c2ccc(F)c(F)c2)C=C(C(=O)OC)C1c1ccc([N+](=O)[O-])cc1 | 1.13% (inactive)
52 | O=C(NC1CCC(O)CC1)c1ccccc1OCc1ccc(F)cc1 (stereo not drawn) | 0.54% (inactive)
53 | COc1ccc(Cl)cc1NS(=O)(=O)c1cccc(C(=O)NCC2CCCO2)c1 (stereo not drawn) | -1.42% (inactive)
